Assay results: PubChem BioAssay (NCI)
The panel holds about 79,000 compounds, 15% with a hit somewhere; the sample as a whole holds those more often. A number with no mark means an inactive call. Calls of active or inactive are those of the source. No stated cut-off is given here; in the data, active means growth inhibition above about 70%; inactive means the rest.

Test: NCI Yeast Anticancer Drug Screen. Data for the rad52 strain (AID 147);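 further: 0% = growth of vehicle-treated control cultures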
Conditions: S. cerevisiae rad52 mutant growth inhibition, active compounds read high
Experimental: Growth inhibition of yeast strains with defined genetic alterations is measured as a screen for potential anti-cancer activity. Selected strains with alterations in DNA damage repair or cell cycle control were exposed to compounds and growth inhibition was measured relative to vehicle treated controls. The strain used in this assay is rad52

Row | SMILES | growth inhibition (at 1.2 µM) [%] | growth inhibition (at 3.7 µM) | growth inhibition (at 11.0 µM) | growth inhibition (at 33.0 µM) | growth inhibition (at 100.0 µM)
1 | CCOC(=O)c1cc([N+](=O)[O-])c(Sc2ncnc3nc[nH]c23)c([N+](=O)[O-])c1 | 0 | 0% | 34% | 79% (active) | 90% (active)
2 | CCOc1c(N=Nc2ccccc2OC)c(C)nn1C(=S)S | 0 | 3% | 11% | 39% | 79% (active)
3 | O=C(O)C1CC(c2ccccc2)=NN1c1ccccc1 (stereo not given) | -28 | -9% | 4% | 58% | 95% (active)
4 | OC(/C=C/c1ccccc1)(Cc1cc(-c2ccccc2)n[nH]1)c1ccccc1 (stereo not given) | 14 | 14% | 11% | 14% | 9%
5 | Nc1ccc2c(c1)C(=O)c1ccc(F)cc1-2 | 13 | 24% | 43% | 47% | 53%
6 | COC(=O)/C=C(/C(=O)OC)C(Cl)(Cl)Cl | -32 | 7% | 47% | 97% (active) | 100% (active)
7 | Nc1n[n+]([O-])c2ccc(Cl)cc2[n+]1[O-] | 49 | 80% (active) | 91% (active) | 94% (active) | 96% (active)
8 | Oc1ccc(-c2nc(-c3ccc(F)cc3)c(-c3ccc4ccccc4n3)[nH]2)cc1 | -48 | -41% | 85% (active) | 96% (active) | 88% (active)
